{"source": "paper PMC7862700", "about": "“An all-to-all approach to the identification of sequence-specific readers for epigenetic DNA modifications on cytosine”"}
{"molecular_target": "T1, ELK1 (Homo sapiens, UniProt P19419 1-428)", "T1 sequence": "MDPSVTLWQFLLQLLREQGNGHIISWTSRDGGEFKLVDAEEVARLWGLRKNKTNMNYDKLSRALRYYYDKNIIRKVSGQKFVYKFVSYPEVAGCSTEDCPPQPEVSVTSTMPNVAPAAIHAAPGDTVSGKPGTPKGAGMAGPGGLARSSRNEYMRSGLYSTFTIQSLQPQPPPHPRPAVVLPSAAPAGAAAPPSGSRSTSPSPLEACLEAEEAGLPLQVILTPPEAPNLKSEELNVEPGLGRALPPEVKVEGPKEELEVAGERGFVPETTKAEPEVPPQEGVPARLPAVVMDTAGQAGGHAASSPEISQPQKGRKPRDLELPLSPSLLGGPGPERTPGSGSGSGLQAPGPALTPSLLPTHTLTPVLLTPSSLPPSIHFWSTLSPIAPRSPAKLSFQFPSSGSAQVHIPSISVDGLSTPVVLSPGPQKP", "experiment": "DAPPL (digital affinity profiling via proximity ligation, sequencing); 10 mM Tris-HCl pH 7.5, 50 mM NaCl, 1 mM DTT, 4% glycerol, room temperature, 30 min; GST-TFs on glutathione beads, 16-mer random dsDNA library, 0.1% formaldehyde crosslink after washing; high values mean tight binding", "conditions": "protein: recombinant; tags: N-terminal GST; dsDNA, one strand shown", "how_it_was_run": "(§1)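 The binding signal reported is, for every hexamer, its read frequency for a factor over its read frequency for the tag-only sample. Reads came from pools of yeast-expressed, GST-fused human transcription factors on glutathione beads, barcoded with DNA and mixed with that sample, which were incubated with 200 nmole of a random double-stranded 16-mer DNA library in Tris/NaCl/DTT/glycerol buffer at room temperature for 30 min. After washing, the pools were crosslinked with 0.1% formaldehyde, proximity-ligated with BsaI/T4 ligase for 1 h at 37 °C, PCR-amplified and sequenced on an Illumina NextSeq500.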"}
{"sequence": "GAATGG", "binding signal": "1 fold enrichment (6-mer frequency, TF over GST control)"}
{"sequence": "AGAATG", "binding signal": "1.01 fold enrichment (6-mer frequency, TF over GST control)"}
{"sequence": "TCGAGT", "binding signal": "1.01 fold enrichment (6-mer frequency, TF over GST control)"}
{"molecular_target": "T2, EHF (Homo sapiens, UniProt Q9NZC4 1-300)", "T2 sequence": "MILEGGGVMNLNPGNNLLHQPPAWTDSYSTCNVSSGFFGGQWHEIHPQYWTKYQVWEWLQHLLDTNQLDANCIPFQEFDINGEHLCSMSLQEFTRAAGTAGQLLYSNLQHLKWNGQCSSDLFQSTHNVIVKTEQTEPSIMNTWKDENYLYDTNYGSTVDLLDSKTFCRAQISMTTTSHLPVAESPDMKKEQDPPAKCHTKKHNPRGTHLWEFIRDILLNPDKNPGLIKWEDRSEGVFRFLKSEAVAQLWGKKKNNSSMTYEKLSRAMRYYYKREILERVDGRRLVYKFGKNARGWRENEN", "experiment": "DAPPL (digital affinity profiling via proximity ligation, sequencing); 10 mM Tris-HCl pH 7.5, 50 mM NaCl, 1 mM DTT, 4% glycerol, room temperature, 30 min; GST-TFs on glutathione beads, 16-mer random dsDNA library, 0.1% formaldehyde crosslink after washing; high values mean tight binding", "conditions": "protein: recombinant; tags: N-terminal GST; dsDNA, one strand shown", "how_it_was_run": "as §1"}
{"sequence": "GAATGG", "binding signal": "1.02 fold enrichment (6-mer frequency, TF over GST control)"}
{"sequence": "TTAGGA", "binding signal": "1 fold enrichment (6-mer frequency, TF over GST control)"}
{"sequence": "AGAATG", "binding signal": "1.02 fold enrichment (6-mer frequency, TF over GST control)"}
{"sequence": "GGCTTT", "binding signal": "1.05 fold enrichment (6-mer frequency, TF over GST control)"}
{"molecular_target": "SPI1 (Homo sapiens, UniProt P17947 1-270)", "experiment": "DAPPL (digital affinity profiling via proximity ligation, sequencing); 10 mM Tris-HCl pH 7.5, 50 mM NaCl, 1 mM DTT, 4% glycerol, room temperature, 30 min; GST-TFs on glutathione beads, 16-mer random dsDNA library, 0.1% formaldehyde crosslink after washing; high values mean tight binding", "conditions": "protein: recombinant; tags: N-terminal GST; dsDNA, one strand shown", "how_it_was_run": "as §1"}
{"sequence": "AGAATG", "binding signal": "1.01 fold enrichment (6-mer frequency, TF over GST control)"}
{"sequence": "TTTAGA", "binding signal": "1.05 fold enrichment (6-mer frequency, TF over GST control)"}
{"sequence": "GTAGAA", "binding signal": "1.01 fold enrichment (6-mer frequency, TF over GST control)"}
{"sequence": "TTCAGA", "binding signal": "1.04 fold enrichment (6-mer frequency, TF over GST control)"}
{"molecular_target": "T3, ELK3 (Homo sapiens, UniProt P41970 1-407)", "T3 sequence": "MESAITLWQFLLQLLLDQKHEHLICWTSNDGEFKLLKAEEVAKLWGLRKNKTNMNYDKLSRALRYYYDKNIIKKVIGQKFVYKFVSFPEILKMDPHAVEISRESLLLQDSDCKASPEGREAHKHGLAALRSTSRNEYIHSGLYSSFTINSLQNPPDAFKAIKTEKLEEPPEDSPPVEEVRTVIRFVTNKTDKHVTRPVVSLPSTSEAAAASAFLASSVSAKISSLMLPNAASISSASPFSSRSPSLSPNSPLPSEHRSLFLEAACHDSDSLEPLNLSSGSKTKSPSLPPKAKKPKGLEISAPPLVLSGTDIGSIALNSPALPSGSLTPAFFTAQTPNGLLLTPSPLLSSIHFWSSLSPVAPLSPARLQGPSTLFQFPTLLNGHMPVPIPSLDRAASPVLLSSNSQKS", "experiment": "DAPPL (digital affinity profiling via proximity ligation, sequencing); 10 mM Tris-HCl pH 7.5, 50 mM NaCl, 1 mM DTT, 4% glycerol, room temperature, 30 min; GST-TFs on glutathione beads, 16-mer random dsDNA library, 0.1% formaldehyde crosslink after washing; high values mean tight binding", "conditions": "protein: recombinant; tags: N-terminal GST; dsDNA, one strand shown", "how_it_was_run": "as §1"}
{"sequence": "ATCAAG", "binding signal": "1.04 fold enrichment (6-mer frequency, TF over GST control)"}
{"sequence": "AGAATG", "binding signal": "1.01 fold enrichment (6-mer frequency, TF over GST control)"}
{"sequence": "GGCTTT", "binding signal": "1.11 fold enrichment (6-mer frequency, TF over GST control)"}
{"molecular_target": "HSF1 (Homo sapiens, UniProt Q00613 1-529)", "sequence (Q00613 whole entry)": "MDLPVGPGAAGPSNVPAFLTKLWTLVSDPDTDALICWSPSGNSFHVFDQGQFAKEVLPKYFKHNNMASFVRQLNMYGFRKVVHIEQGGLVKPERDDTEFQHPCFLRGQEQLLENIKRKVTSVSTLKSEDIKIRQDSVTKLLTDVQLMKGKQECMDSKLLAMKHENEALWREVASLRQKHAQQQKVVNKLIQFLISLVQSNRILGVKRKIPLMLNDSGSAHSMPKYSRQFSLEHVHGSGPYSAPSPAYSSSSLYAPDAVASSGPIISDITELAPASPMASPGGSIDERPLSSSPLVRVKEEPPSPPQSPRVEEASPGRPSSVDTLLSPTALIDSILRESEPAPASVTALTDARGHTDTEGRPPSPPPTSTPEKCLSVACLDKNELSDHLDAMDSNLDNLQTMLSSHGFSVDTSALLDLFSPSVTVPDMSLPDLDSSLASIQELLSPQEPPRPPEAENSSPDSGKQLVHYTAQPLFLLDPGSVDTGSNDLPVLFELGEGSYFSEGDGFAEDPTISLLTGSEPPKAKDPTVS", "experiment": "DAPPL (digital affinity profiling via proximity ligation, sequencing); 10 mM Tris-HCl pH 7.5, 50 mM NaCl, 1 mM DTT, 4% glycerol, room temperature, 30 min; GST-TFs on glutathione beads, 16-mer random dsDNA library, 0.1% formaldehyde crosslink after washing; high values mean tight binding", "conditions": "protein: recombinant; tags: N-terminal GST; chain copies: 3; dsDNA, one strand shown", "how_it_was_run": "as §1"}
{"sequence": "TAAGAG", "binding signal": "1.19 fold enrichment (6-mer frequency, TF over GST control)"}
{"sequence": "GGGATT", "binding signal": "1.75 fold enrichment (6-mer frequency, TF over GST control)"}
{"sequence": "TACGAG", "binding signal": "1.26 fold enrichment (6-mer frequency, TF over GST control)"}
{"sequence": "AATCGT", "binding signal": "1.01 fold enrichment (6-mer frequency, TF over GST control)"}
{"sequence": "ACCAGA", "binding signal": "1.55 fold enrichment (6-mer frequency, TF over GST control)"}
{"sequence": "GGATCA", "binding signal": "1.1 fold enrichment (6-mer frequency, TF over GST control)"}
{"sequence": "AGATCA", "binding signal": "1.21 fold enrichment (6-mer frequency, TF over GST control)"}
{"sequence": "GAATGG", "binding signal": "1.07 fold enrichment (6-mer frequency, TF over GST control)"}
{"sequence": "TAAGAC", "binding signal": "1.22 fold enrichment (6-mer frequency, TF over GST control)"}
{"sequence": "ATCAAG", "binding signal": "1.03 fold enrichment (6-mer frequency, TF over GST control)"}
{"sequence": "TTAGGA", "binding signal": "1.28 fold enrichment (6-mer frequency, TF over GST control)"}
{"sequence": "AGCATA", "binding signal": "1.04 fold enrichment (6-mer frequency, TF over GST control)"}
{"sequence": "CGGATT", "binding signal": "1.56 fold enrichment (6-mer frequency, TF over GST control)"}
{"sequence": "CGAGAT", "binding signal": "1.52 fold enrichment (6-mer frequency, TF over GST control)"}
{"sequence": "AGAATG", "binding signal": "2.08 fold enrichment (6-mer frequency, TF over GST control)"}
{"sequence": "GAGATT", "binding signal": "1.25 fold enrichment (6-mer frequency, TF over GST control)"}
{"sequence": "ATCCAG", "binding signal": "1.53 fold enrichment (6-mer frequency, TF over GST control)"}
{"sequence": "CGTCGA", "binding signal": "1.06 fold enrichment (6-mer frequency, TF over GST control)"}
{"sequence": "GGTTAA", "binding signal": "1.02 fold enrichment (6-mer frequency, TF over GST control)"}
{"sequence": "CAGATC", "binding signal": "1.09 fold enrichment (6-mer frequency, TF over GST control)"}
{"sequence": "GGATAA", "binding signal": "1.2 fold enrichment (6-mer frequency, TF over GST control)"}
{"sequence": "GCATTA", "binding signal": "1.16 fold enrichment (6-mer frequency, TF over GST control)"}
{"sequence": "AGACTA", "binding signal": "1.06 fold enrichment (6-mer frequency, TF over GST control)"}
{"sequence": "ACGCGA", "binding signal": "1.04 fold enrichment (6-mer frequency, TF over GST control)"}
{"sequence": "GTCTGG", "binding signal": "1.06 fold enrichment (6-mer frequency, TF over GST control)"}
{"sequence": "TTAGAG", "binding signal": "1.25 fold enrichment (6-mer frequency, TF over GST control)"}
{"sequence": "GGCTTT", "binding signal": "1.11 fold enrichment (6-mer frequency, TF over GST control)"}
{"sequence": "AGAATC", "binding signal": "1.74 fold enrichment (6-mer frequency, TF over GST control)"}
{"sequence": "TTTAGA", "binding signal": "1.37 fold enrichment (6-mer frequency, TF over GST control)"}
{"sequence": "TCGTAA", "binding signal": "1.12 fold enrichment (6-mer frequency, TF over GST control)"}
{"sequence": "GTAGAA", "binding signal": "1.47 fold enrichment (6-mer frequency, TF over GST control)"}
{"sequence": "AGATTG", "binding signal": "1.01 fold enrichment (6-mer frequency, TF over GST control)"}
{"sequence": "GCGATT", "binding signal": "1.23 fold enrichment (6-mer frequency, TF over GST control)"}
{"sequence": "TTCAGA", "binding signal": "1.09 fold enrichment (6-mer frequency, TF over GST control)"}
{"sequence": "TCGAGT", "binding signal": "1.41 fold enrichment (6-mer frequency, TF over GST control)"}
{"sequence": "TTAGAC", "binding signal": "1.1 fold enrichment (6-mer frequency, TF over GST control)"}
{"sequence": "ATTAGA", "binding signal": "1.45 fold enrichment (6-mer frequency, TF over GST control)"}
{"sequence": "GATCTG", "binding signal": "1.07 fold enrichment (6-mer frequency, TF over GST control)"}
{"sequence": "TCCAGA", "binding signal": "3.36 fold enrichment (6-mer frequency, TF over GST control)"}
{"molecular_target": "T4, ETV2 (Homo sapiens, UniProt O00321 1-342)", "T4 sequence": "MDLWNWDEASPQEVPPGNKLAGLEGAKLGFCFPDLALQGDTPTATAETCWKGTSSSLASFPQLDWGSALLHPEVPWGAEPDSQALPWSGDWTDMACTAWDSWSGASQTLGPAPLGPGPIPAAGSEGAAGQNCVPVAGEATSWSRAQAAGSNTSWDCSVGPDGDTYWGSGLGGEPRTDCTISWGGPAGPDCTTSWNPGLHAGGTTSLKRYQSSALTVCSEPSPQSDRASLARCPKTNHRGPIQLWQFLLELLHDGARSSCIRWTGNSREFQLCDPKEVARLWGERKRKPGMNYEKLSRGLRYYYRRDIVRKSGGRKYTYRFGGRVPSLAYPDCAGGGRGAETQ", "experiment": "DAPPL (digital affinity profiling via proximity ligation, sequencing); 10 mM Tris-HCl pH 7.5, 50 mM NaCl, 1 mM DTT, 4% glycerol, room temperature, 30 min; GST-TFs on glutathione beads, 16-mer random dsDNA library, 0.1% formaldehyde crosslink after washing; high values mean tight binding", "conditions": "protein: recombinant; tags: N-terminal GST; dsDNA, one strand shown", "how_it_was_run": "as §1"}
{"sequence": "ACCAGA", "binding signal": "1.01 fold enrichment (6-mer frequency, TF over GST control)"}
{"sequence": "AGATCA", "binding signal": "1.03 fold enrichment (6-mer frequency, TF over GST control)"}
{"sequence": "GAATGG", "binding signal": "1.1 fold enrichment (6-mer frequency, TF over GST control)"}
{"sequence": "ATCAAG", "binding signal": "1.17 fold enrichment (6-mer frequency, TF over GST control)"}
{"sequence": "CGAGAT", "binding signal": "1.07 fold enrichment (6-mer frequency, TF over GST control)"}
{"sequence": "AGAATG", "binding signal": "1.01 fold enrichment (6-mer frequency, TF over GST control)"}
{"sequence": "CGTCGA", "binding signal": "1.01 fold enrichment (6-mer frequency, TF over GST control)"}
{"sequence": "CAGATC", "binding signal": "1.02 fold enrichment (6-mer frequency, TF over GST control)"}
{"sequence": "ACGCGA", "binding signal": "1.02 fold enrichment (6-mer frequency, TF over GST control)"}
